This is an account of results in PubChem BioAssay.

Each structure is given as a SMILES string. Inconclusive results are not listed. The source made the active and inactive calls.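 The calls were made as follows, unless noted: active = cell viability at or below a set limit in both duplicate runs, the limit being the all-compound median minus 4 SD (cut at about 23% in these data, passing the limit was not always enough); inconclusive = no clear call, values can overlap the other calls; inactive = the rest.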

A short description of the first assay: viability gain of MRP-1-high H69AR cells under doxorubicin, pilot screen, MRP-1 activator project, CellTiter-Glo, duplicate (AID 807;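 active = viability increase at or above a cutoff of the median across tested compounds plus 3 SD, cut at about 8.5% in these data, passing the limit was not always enough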;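 also: compound pretreatment 18-22 h then 72 h combined with doxorubicin; 0% = doxorubicin alone and 100% = vehicle without doxorubicin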). Particulars: H69AR viability with doxorubicin, CellTiter-Glo luminescence; at 10 µM; active compounds read high.
As to `COc1cccc(NC(=O)C2CCCN(S(=O)(=O)c3cccc4cccnc34)C2)c1` (centres undefined), the viability increase was -1.5% (inactive). For `CCc1nnc(NC(=O)COC(=O)CN2C(=O)c3ccccc3C2=O)s1`, the viability increase is -1.95% (inactive). The same measure, in the same setting: with `O=C(C1CCN(c2nnc(-n3cccc3)s2)CC1)N1CCc2ccccc2C1` the figure was -1.4% (inactive); with `Cc1c(C(=O)NC2CC2)oc2ccc(S(=O)(=O)N3CCCCCC3)cc12`, 3.84% (inactive). For `Cc1sc2nc(SCC(=O)NCCO)n(C)c(=O)c2c1C`, the viability increase was -1.81% (inactive).

For the molecule `S=c1[nH]nc(-c2ccccc2)n1C1C=CCCC1` (centres undefined), the viability increase was -1.61% (inactive).

On to `c1ccc(N2CCN(Cc3cn4cccnc4n3)CC2)cc1`, for which the viability increase is 1.38% (inactive). Still for that read-out and setting: with `CCCCc1ccc(NC(=O)C2CCCO2)cc1` (centres undefined) the figure was 2.53% (inactive); with `Cc1[nH]c2ccccc2c(=O)c1CN1CCCCC1`, -0.38% (inactive); with `Cc1ccccc1-n1c(Cn2c(=O)sc3ccccc32)nnc1SCC(=O)N1CCCC1`, -0.45% (inactive).

As for `COc1ccccc1-n1c(=O)[nH]c2c(C(N)=O)nc(CC(C)C)nc21`, the viability increase was -2.94% (inactive). The same measure, in the same setting: with `Cc1ccccc1-c1nc(CN2CCC(C(=O)N3CCC(C(N)=O)CC3)CC2)c(C)o1` the figure was -2.4% (inactive); with `CCCCN(CC)CCCNC(=O)c1cc2c(=O)n(C)c3ccccc3c2n1C`, -7.73% (inactive); with `Cc1nn(-c2ccc(F)cc2)c2c1cc(C#N)c1nc3ccccc3n12`, -1.92% (inactive). As to `CCCn1c(OC)nc2c1c(=O)n(C)c(=O)n2C`, the viability increase was 0.06% (inactive).

Turning to `CCOC(=O)Cc1ccc(NS(=O)(=O)c2ccc(SC)cc2)cc1`, the viability increase is -4.85% (inactive). Still for that read-out and setting: then `CC(C)Sc1nc2c(c(=O)n1-c1ccc(F)cc1)SCC2`, with -2.6% (inactive).

`COc1cccc(C2CC(c3c(Cl)cccc3Cl)n3nc(N)nc3N2)c1` (centres undefined): the viability increase is -0.07% (inactive). Same read-out and setting: with `Cc1cccc(OCCNC(=O)c2ncn[nH]2)c1` the figure was 0.64% (inactive); with `COc1ccc(S(=O)(=O)N2CCN(c3ccc(C)cc3C)CC2)cc1OC`, -0.07% (inactive); with `CS(=O)(=O)NCCSCc1c(F)cccc1Cl`, 0.04% (inactive). The same measure, in the same setting: then `CC(C)CCNC(=O)Cn1c(NCCC(C)C)nc2c1c(=O)n(C)c(=O)n2C`, with -1.31% (inactive).

For the molecule `CCOC(=O)N1CCC(NC(=O)C2CCCN(C(=O)c3cc4sccc4n3C)C2)CC1` (centres undefined), the viability increase was 0.63% (inactive). Same read-out and setting: with `CCOC(=O)N1CCC(NC(=O)c2cc(C(=O)NC3CCCC3)ccc2CO)CC1` the figure was -0.72% (inactive).

A further assay can be described thus: growth suppression of beta-catenin knockout HCT116, pilot screen, human colon tumor cells (AID 823).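 Also: 0% = wells killed by 20 µM Hyamine and 100% = untreated DMSO cell wells.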 The following applies: CellTiter-Glo, 60 h, at 10 µM, active compounds read low.
Regarding `CCOC(=O)C1CCN(C(=O)CN(c2ccc(Cl)c(C(F)(F)F)c2)S(C)(=O)=O)CC1`, the viability is 88.1% (inactive). Same read-out and setting: with `CCOc1ccccc1C(=O)Nc1cc(=O)n(C)c(=O)n1C` the figure was 103% (inactive); with `Cc1ccc(-c2cc3nc4c(c(=O)n3[nH]2)CCCC4)cc1`, 95.2% (inactive); with `CCOC(=O)C(C)Sc1nnc(Cc2cc(=O)[nH]c(=O)[nH]2)n1-c1ccc(Cl)cc1` (centres undefined), 104% (inactive).

For the molecule `c1nc(NCC2CCCO2)c2[nH]cnc2n1` (centres undefined), the viability is 100% (inactive). Regarding `O=C(Nc1ccc(Cl)cn1)c1cccnc1`, the viability is 63% (inactive).

Take `O=C1c2ccccc2C(=O)N1C/C=C/CN1C(=O)c2ccccc2C1=O`: the viability is 90.3% (inactive). On the same count and under the same terms, with `O=c1oc2c3c4c(cc2cc1-c1nc2ccccc2[nH]1)CCCN4CCC3` the figure was 87.2% (inactive). Turning to `CCCCC(=O)NCCc1cc2c(C)ccc(C)c2[nH]c1=O`, the viability was 109% (inactive).

On to `O=C(NCc1ccc(F)cc1)c1cc2ccccn2n1`, for which the viability was 99% (inactive). Same read-out and setting: then `COc1cccc(C2C3=C(N=C4SCC(=O)N42)c2ccccc2CC3)c1OC` (centres undefined), with 65.8% (inactive). For the molecule `CCOC(=O)N1CCC(c2cc(=O)n3[nH]c(C)c(-c4ccc(F)cc4)c3n2)CC1`, the viability is 15.8% (active). On the same count and under the same terms, with `C=CCn1c(=O)n(CCOC)c(=O)c2sc3ccccc3c21` the figure was 89.9% (inactive); with `Cc1ccc2cc(CCNC(=O)C(C)C)c(=O)[nH]c2c1C`, 105% (inactive). Turning to `COc1ccc(S(=O)(=O)N2CCCC2C(=O)Nc2ccc(O)cc2)cc1` (centres undefined), the viability is 108% (inactive). Still for that read-out and setting: with `Cc1cccc(-n2ncc3c(NCc4cccnc4)ncnc32)c1` the figure was 89.4% (inactive); with `COc1cccc(NC(=O)C2CCCN(S(=O)(=O)c3cccc4cccnc34)C2)c1` (centres undefined), 72.4% (inactive); with `CCc1nnc(NC(=O)COC(=O)CN2C(=O)c3ccccc3C2=O)s1`, 96.8% (inactive). The same measure, in the same setting: then `O=C(C1CCN(c2nnc(-n3cccc3)s2)CC1)N1CCc2ccccc2C1`, with 97% (inactive). Regarding `Cc1c(C(=O)NC2CC2)oc2ccc(S(=O)(=O)N3CCCCCC3)cc12`, the viability is 92.9% (inactive). On the same count and under the same terms, then `Cc1sc2nc(SCC(=O)NCCO)n(C)c(=O)c2c1C`, with 105% (inactive); and `S=c1[nH]nc(-c2ccccc2)n1C1C=CCCC1` (centres undefined), with 102% (inactive); and `c1ccc(N2CCN(Cc3cn4cccnc4n3)CC2)cc1`, with 98% (inactive).

Turning to `CCCCc1ccc(NC(=O)C2CCCO2)cc1` (centres undefined), the viability was 100% (inactive).

Consider `Cc1[nH]c2ccccc2c(=O)c1CN1CCCCC1`, for which the viability is 97.3% (inactive). The same measure, in the same setting: then `Cc1ccccc1-n1c(Cn2c(=O)sc3ccccc32)nnc1SCC(=O)N1CCCC1`, with 98.6% (inactive); and `COc1ccccc1-n1c(=O)[nH]c2c(C(N)=O)nc(CC(C)C)nc21`, with 97.9% (inactive).

In the case of `Cc1ccccc1-c1nc(CN2CCC(C(=O)N3CCC(C(N)=O)CC3)CC2)c(C)o1`, the viability is 92.8% (inactive). As for `CCCCN(CC)CCCNC(=O)c1cc2c(=O)n(C)c3ccccc3c2n1C`, the viability was 55.8% (inactive). On the same count and under the same terms, then `Cc1nn(-c2ccc(F)cc2)c2c1cc(C#N)c1nc3ccccc3n12`, with 95.9% (inactive); and `CCCn1c(OC)nc2c1c(=O)n(C)c(=O)n2C`, with 107% (inactive); and `CCOC(=O)Cc1ccc(NS(=O)(=O)c2ccc(SC)cc2)cc1`, with 94.4% (inactive). `CC(C)Sc1nc2c(c(=O)n1-c1ccc(F)cc1)SCC2`: the viability was 84.6% (inactive). `COc1cccc(C2CC(c3c(Cl)cccc3Cl)n3nc(N)nc3N2)c1` (centres undefined): the viability is 103% (inactive).

For `Cc1cccc(OCCNC(=O)c2ncn[nH]2)c1`, the viability is 94.2% (inactive). The same measure, in the same setting: then `COc1ccc(S(=O)(=O)N2CCN(c3ccc(C)cc3C)CC2)cc1OC`, with 50.6% (inactive); and `CS(=O)(=O)NCCSCc1c(F)cccc1Cl`, with 96.2% (inactive). On the same count and under the same terms, with `CC(C)CCNC(=O)Cn1c(NCCC(C)C)nc2c1c(=O)n(C)c(=O)n2C` the figure was 98.2% (inactive); with `CCOC(=O)N1CCC(NC(=O)C2CCCN(C(=O)c3cc4sccc4n3C)C2)CC1` (centres undefined), 96.7% (inactive); with `CCOC(=O)N1CCC(NC(=O)c2cc(C(=O)NC3CCCC3)ccc2CO)CC1`, 92.1% (inactive).
